About 83,000 compounds went through this panel and 20% of them were active in at least one assay; those are over-represented in the sample as a whole.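 96-well plates, one dose, 48 hours. Percent growth reported; active if below 10.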 Active and inactive are the calls of the source.
Tests used:
Assay in all cases: NCI-60 one-dose screen, 48 h (100 = growth as untreated, 0 = no growth, -100 = all killed)
Conditions in all cases: 10 µM unless noted
[1] = tested on: NCI-H23 lung
[2] = tested on: NCI-H322M lung
[3] = tested on: HOP-62 NSCLC
[4] = tested on: NCI-H460 lung
[5] = tested on: HOP-92 NSCLC
[6] = tested on: NCI-H522 lung
[7] = tested on: A549/ATCC NSCLC
[8] = tested on: 786-0 renal
[9] = tested on: COLO 205 colon
[10] = tested on: DU-145 prostate
[11] = tested on: K-562 leukemia
[12] = tested on: MDA-MB-231 breast
[13] = tested on: RXF 393 renal
[14] = tested on: SF-268 CNS
[15] = tested on: SF-295 CNS
[16] = tested on: SF-539 CNS
[17] = tested on: UACC-257 melanoma
[18] = tested on: M14 melanoma
[19] = tested on: HCT-15 colon
[20] = tested on: MALME-3M melanoma

Measured: growth

O=C(Nc1ccc(-c2nc3cc4ccccc4cc3[nH]2)cc1)c1cccc(Br)c1
inactive: [1] 54.1% | [2] 41.3% | [3] 49.9% | [5] 72.6% | [6] 16.3% | [7] 27% | [8] 17.6% | [9] 34.6% | [10] 46.4% | [11] 26.7% | [12] 69.2% | [13] 29% | [14] 37% | [16] 30.8% | [17] 42.3% | [18] 34.2% | [19] 22.3%
active: [4] 6.74% | [15] -36.3%

CC(=O)n1cc(-c2c[nH]c3ccccc23)c(-c2ccc(Cl)cc2)n1
inactive: [1] 76.2% | [2] 83.6% | [3] 66.3% | [4] 82.3% | [5] 79.7% | [6] 74.8% | [7] 93.7% | [8] 78.9% | [9] 92.4% | [10] 96.3% | [11] 94.3% | [20] 87.2% | [13] 80.6% | [14] 86.5% | [15] 75.3% | [16] 81.7% | [17] 103% | [18] 76.1% | [19] 80.9%

COc1cc(C#N)cc2[nH]c(=O)oc12
inactive: [1] 104% | [2] 106% | [3] 103% | [4] 110% | [5] 95.5% | [6] 103% | [7] 101% | [8] 98.7% | [9] 105% | [10] 99% | [11] 123% | [20] 89.8% | [13] 128% | [14] 100% | [15] 92.4% | [16] 101% | [17] 106% | [18] 102% | [19] 95.6%

CC1=CCC(OC(=O)C(C)(C)CCC(O)(C(=O)OC2(C(C)C)CCC3(C)OC3C2)C(C)C)(C(C)C)CC1 (stereo not drawn)
active: [1] -73.2% | [2] -93% | [3] -66.7% | [4] -84.2% | [5] -71.7% | [6] -76.3% | [7] -82.8% | [8] -90.5% | [9] -61.5% | [10] -95.8% | [20] -84.1% | [12] -63.1% | [13] -91.2% | [14] -74.5% | [15] -92.2% | [16] -97.3% | [17] -57.6% | [18] -81% | [19] -59.8%

CCc1ccc(CNCC(O)c2ccccc2)cc1 (stereo not drawn)
active: [9] 7.32%
inactive: [1] 69.1% | [2] 75.6% | [3] 76.6% | [4] 77% | [5] 12.7% | [6] 77.7% | [7] 73.8% | [8] 87.5% | [10] 79.7% | [11] 22% | [12] 47% | [13] 61.6% | [14] 90.1% | [16] 86.5% | [17] 93.1% | [18] 58.7% | [19] 43.9%

COc1ccccc1C(=O)/C=C/c1ccccc1
inactive: [1] 83.4% | [2] 86.1% | [3] 86.9% | [4] 66.4% | [5] 80.6% | [6] 81.8% | [7] 76.1% | [8] 101% | [9] 117% | [10] 32.1% | [11] 23.1% | [20] 99.1% | [12] 97.6% | [14] 80% | [15] 89.9% | [16] 91.6% | [17] 92.6% | [18] 103% | [19] 53.3%

CSc1nc2c(c(=O)[nH]1)N=C1c3ccccc3C(=O)C1C(c1ccccc1)N2 (stereo not drawn)
inactive: [1] 62% | [2] 69.4% | [3] 45.5% | [4] 12.3% | [5] 59.5% | [6] 82.2% | [7] 51.6% | [8] 46% | [9] 33.5% | [10] 75.4% | [11] 34.8% | [20] 34.8% | [12] 82.6% | [14] 47.9% | [16] 25.6% | [17] 74.5% | [18] 29.4% | [19] 36.8%

O=C(c1ccccc1)N(C(=S)NCCc1ccc(Cl)cc1)c1ccccc1
inactive: [1] 95.5% | [2] 103% | [3] 103% | [4] 107% | [5] 75.2% | [6] 92.5% | [7] 97.2% | [8] 92.4% | [9] 139% | [10] 79.7% | [11] 58.1% | [12] 112% | [14] 96.2% | [15] 113% | [16] 104% | [17] 95.8% | [18] 101% | [19] 86.2%

CC/C=C\C[C@H](O)C/C=C1/C(=O)C=C[C@@H]1C/C=C\CCCC(=O)OCCS(=O)(=O)c1ccccc1
active: [6] -7.61% | [11] 7.77%
inactive: [1] 59% | [2] 71.2% | [3] 22.1% | [4] 42% | [5] 110% | [7] 78.1% | [8] 60% | [9] 43.6% | [10] 47.7% | [20] 63.7% | [12] 40.2% | [14] 42.6% | [15] 100% | [16] 59.9% | [17] 66.8% | [18] 27.5% | [19] 62%

COc1cccc(C(=O)Cn2cc(/C=C(\C#N)S(=O)(=O)c3ccccc3)c3ccccc32)c1
inactive: [1] 90.4% | [2] 96.7% | [3] 83.1% | [4] 57.5% | [5] 68.8% | [6] 88% | [7] 93.1% | [8] 99.3% | [9] 90.7% | [10] 105% | [11] 79.2% | [20] 108% | [12] 102% | [14] 93.7% | [15] 88.8% | [16] 90.5% | [17] 89.9% | [18] 86.5% | [19] 110%

O=C(c1ccccc1)N(CCc1ccc(Cl)cc1)C(=S)N(C(=O)c1ccccc1)c1ccccc1
inactive: [1] 92.7% | [2] 111% | [3] 118% | [4] 106% | [5] 71% | [6] 105% | [7] 97.3% | [8] 97.6% | [9] 150% | [10] 83.9% | [11] 58.3% | [12] 107% | [14] 101% | [15] 109% | [16] 106% | [17] 102% | [18] 113% | [19] 93.8%

COc1ccc(-n2c(C(O)c3ccccc3)nn(CN3CCOCC3)c2=S)cc1 (stereo not drawn)
inactive: [1] 99.4% | [2] 104% | [3] 101% | [4] 111% | [5] 82.6% | [6] 89.9% | [7] 103% | [8] 106% | [9] 112% | [10] 109% | [11] 110% | [20] 104% | [12] 97.6% | [14] 103% | [15] 79.7% | [16] 102% | [17] 105% | [18] 95.2% | [19] 113%

COc1ccc(-c2nsc3c2NC(=O)CC3c2ccsc2)cc1 (stereo not drawn)
inactive: [1] 39.6% | [2] 42.4% | [3] 33.5% | [5] 71.9% | [6] 11.6% | [7] 27.4% | [8] 29.8% | [11] 13.3% | [20] 43.6% | [13] 18% | [14] 47.1% | [17] 77.3% | [18] 18% | [19] 13.8%
active: [4] 6.14% | [9] -77.3% | [10] -8.61% | [15] 2.29% | [16] -7.51%

COC(=O)/C(=C\c1c(-c2ccccc2)[nH]c2ccccc12)S(C)(=O)=O
active: [10] -5.09% | [16] 4.74%
inactive: [1] 33.9% | [2] 63.8% | [3] 38.2% | [4] 12.5% | [5] 65.4% | [6] 47.1% | [7] 38.6% | [8] 38.1% | [9] 24.3% | [11] 17.2% | [20] 74.1% | [12] 49.7% | [14] 26.8% | [15] 32% | [17] 67.4% | [18] 14.9% | [19] 34.5%

CCOc1ccc2nc(C)cc(Nc3ccc(Br)cc3)c2c1
inactive: [1] 95.8% | [2] 93.9% | [3] 109% | [4] 101% | [5] 105% | [6] 107% | [7] 95.2% | [8] 108% | [9] 95.9% | [10] 110% | [11] 87.6% | [12] 109% | [13] 110% | [14] 108% | [15] 110% | [16] 103% | [17] 103% | [18] 121% | [19] 82.2%

COc1ccc(C2Nc3ncnc(N)c3N=C3c4ccccc4C(=O)C32)cc1 (stereo not drawn)
inactive: [1] 101% | [2] 101% | [3] 85.2% | [4] 104% | [5] 55.4% | [6] 101% | [7] 96.3% | [8] 93.5% | [9] 93.2% | [10] 102% | [11] 84.5% | [20] 101% | [12] 97.9% | [14] 84% | [15] 96.9% | [16] 100% | [17] 102% | [18] 94.8% | [19] 89.4%

Cc1ccc2[nH]c(=O)cc(-n3nncc3Cn3c4ccccc4c4ccccc43)c2c1
inactive: [1] 94.1% | [2] 97.6% | [3] 93.4% | [4] 102% | [5] 89.8% | [6] 93.9% | [7] 98.9% | [8] 101% | [9] 116% | [10] 102% | [20] 93.5% | [12] 97.6% | [14] 86.4% | [15] 98.9% | [16] 94% | [17] 97.5% | [18] 105% | [19] 99%

— PubChem BioAssay (NCI)
